Results on eleven compounds are retold here after the supplement of paper PMC12297408.

Unmarked numbers belong to inactive results.

This test relates to Plasmodium falciparum NF54/iGP1_RE9H ulg8 stage V gametocytes. As to the kind of experiment: gametocyte viability (luciferase signal relative to DMSO control) (% of DMSO control); higher = less gametocytocidal activity, active = 50 or less. To be noted: exposure time: 72 h. Summed up:
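Viability was calculated relative to the mean of DMSO vehicle wells on each plate. Day-12 stage V gametocytes of line NF54/iGP1_RE9Hulg8 (~2.5% gametocytemia, 3% hematocrit, 0.5% Albumax II medium) were exposed in 96-well plates to compounds at final 10 µM or 1 µM, one well each, for 72 h at 37 °C. Luminescence was then read on an IVIS Lumina II after D-luciferin addition.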

For `O=C(O)c1ccc2c(c1)nc(Nc1cccc(Cl)c1)c1ccncc12`, the gametocyte viability is, setting by setting: (concentration: 1 µM) 101; (concentration: 10 µM) 107.
For `CN(C)Cc1cccc(N=C(c2ccccc2)c2c(O)[nH]c3cc(C(=O)N(C)C)ccc23)c1` the same measures were 116 and 121.
For `N#C/C(=C\c1ccc(O)c(O)c1)C(=O)NCc1ccccc1` the same measures were 98.4 and 95.8.
For `CC(C)(C)c1cc(C=C(C#N)C(N)=S)cc(C(C)(C)C)c1O` the same measures were 103 and 102.
On to `OCCn1cc(-c2cnc3nnn(Cc4ccc5ncccc5c4)c3n2)cn1`, for which the gametocyte viability is, setting by setting: (concentration: 1 µM) 93.3; (concentration: 10 µM) 98.6.
For `COC(=O)/C=C/c1cc(O)ccc1O` [Erbstatin analog] the same measures were 97.8 and 99.1.
For `CS(=O)(=O)N1CCN(Cc2cc3nc(-c4cccc5[nH]ncc45)nc(N4CCOCC4)c3s2)CC1`, the gametocyte viability reads like this: (concentration: 1 µM) 97.2; (concentration: 10 µM) 108.
For `N#C/C(=C\c1cc(Cl)cc(Cl)c1)c1cccnc1` the same measures were 98.1 and 101.
Turning to `O=C1NC(=O)/C(=C/c2ccc3nccc(-c4ccncc4)c3c2)S1`, the gametocyte viability was 101 (concentration: 1 µM) and 103 (concentration: 10 µM).
As to `COCc1cc(O)c(O)c(O)c1-c1c(COC)cc(O)c(O)c1O`, the gametocyte viability is, setting by setting: (concentration: 1 µM) 104; (concentration: 10 µM) 92.3.
For the compound `Cn1cnc2c(F)c(Nc3ccc(Br)cc3Cl)c(C(=O)NOCCO)cc21` [AZD6244 (Selumetinib)], the gametocyte viability runs as follows: (concentration: 1 µM) 102; (concentration: 10 µM) 105.
